Reference: ChEMBL document CHEMBL3988442, “University of Dundee, Small-Polar-MMV Screening Library” (2021)
For some of these results: Entries with a potency or affinity are not part of this list.

Columns and labels:
Set-up in all cases: scale not given: direction of the effect not stated beside the values
[1] = target: Protein translocase subunit SecA (Escherichia coli (strain K12)) (UniProt P10408); test: Assay to Identify E. coli SecA ATPase Inhibitors; assay type: functional; conditions: 30 µM
[2] = target: T1, Ubiquitin-activating enzyme e1, putative (Leishmania donovani (strain BPK282A1)) (UniProt E9BSI1); test: Leishmania donovani Ubiquitin Activating Enzyme (LdE1); assay type: functional; conditions: 30 µM
T1 sequence (whole entry): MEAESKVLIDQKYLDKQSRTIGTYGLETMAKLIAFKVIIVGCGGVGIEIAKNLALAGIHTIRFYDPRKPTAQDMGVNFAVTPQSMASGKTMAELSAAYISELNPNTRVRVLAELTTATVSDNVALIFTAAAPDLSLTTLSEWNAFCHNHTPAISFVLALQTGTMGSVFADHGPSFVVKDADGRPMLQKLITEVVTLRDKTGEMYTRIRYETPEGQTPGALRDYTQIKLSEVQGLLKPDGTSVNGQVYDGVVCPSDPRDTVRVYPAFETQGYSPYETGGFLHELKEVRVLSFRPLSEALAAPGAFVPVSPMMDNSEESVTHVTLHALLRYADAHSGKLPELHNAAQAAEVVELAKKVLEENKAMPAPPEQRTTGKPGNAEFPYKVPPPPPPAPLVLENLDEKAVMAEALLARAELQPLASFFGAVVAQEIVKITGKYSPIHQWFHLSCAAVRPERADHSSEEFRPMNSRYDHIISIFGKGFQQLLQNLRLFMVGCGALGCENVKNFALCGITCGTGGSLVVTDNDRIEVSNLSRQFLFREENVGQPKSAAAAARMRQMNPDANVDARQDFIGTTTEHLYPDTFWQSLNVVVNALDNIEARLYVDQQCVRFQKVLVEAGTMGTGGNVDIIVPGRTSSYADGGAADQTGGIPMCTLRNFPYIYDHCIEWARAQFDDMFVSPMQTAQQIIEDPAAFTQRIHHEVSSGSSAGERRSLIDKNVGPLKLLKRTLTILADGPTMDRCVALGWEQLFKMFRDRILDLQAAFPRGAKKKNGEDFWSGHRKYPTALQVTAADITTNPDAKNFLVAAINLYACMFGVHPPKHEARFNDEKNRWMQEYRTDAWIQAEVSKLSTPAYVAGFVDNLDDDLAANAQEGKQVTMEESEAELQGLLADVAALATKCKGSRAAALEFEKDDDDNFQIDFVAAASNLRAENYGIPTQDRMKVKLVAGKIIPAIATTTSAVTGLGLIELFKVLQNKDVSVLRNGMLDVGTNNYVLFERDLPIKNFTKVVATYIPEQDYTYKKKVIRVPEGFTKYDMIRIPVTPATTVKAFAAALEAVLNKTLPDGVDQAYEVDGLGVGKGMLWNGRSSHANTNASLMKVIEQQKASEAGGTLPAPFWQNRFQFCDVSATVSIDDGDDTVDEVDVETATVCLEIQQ

[3] = target: T2, Aspartate--tRNA(Asp/Asn) ligase (Mycobacterium tuberculosis (strain ATCC 25618 / H37Rv)) (UniProt P9WFW3); test: Assay for Asp RNA synthetase-1 from Mycobacterium tuberculosis; assay type: functional; conditions: 30 µM; note: in the data most compounds retested in dose-response had high values
T2 sequence (whole entry): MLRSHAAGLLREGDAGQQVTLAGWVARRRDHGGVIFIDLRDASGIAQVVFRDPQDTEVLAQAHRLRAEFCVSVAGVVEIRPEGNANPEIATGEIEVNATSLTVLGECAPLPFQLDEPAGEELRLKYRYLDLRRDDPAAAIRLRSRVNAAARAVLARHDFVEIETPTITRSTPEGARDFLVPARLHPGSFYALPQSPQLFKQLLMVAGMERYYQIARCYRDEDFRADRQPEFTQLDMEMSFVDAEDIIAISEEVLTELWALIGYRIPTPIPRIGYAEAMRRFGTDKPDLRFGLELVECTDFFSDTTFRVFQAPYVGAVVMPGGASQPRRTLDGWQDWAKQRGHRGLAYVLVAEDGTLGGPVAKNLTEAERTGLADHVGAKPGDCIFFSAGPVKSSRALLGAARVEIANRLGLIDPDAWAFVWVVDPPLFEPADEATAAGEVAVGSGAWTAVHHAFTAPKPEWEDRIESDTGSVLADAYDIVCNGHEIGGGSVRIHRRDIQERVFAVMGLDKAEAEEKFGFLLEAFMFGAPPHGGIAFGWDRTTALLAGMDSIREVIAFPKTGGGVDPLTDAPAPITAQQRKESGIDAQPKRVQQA

[4] = target: AMP-activated protein kinase, AMPK (Homo sapiens) (UniProt P54646+O43741+P54619+Q9UGJ0+Q9Y478+Q13131+Q9UGI9); test: AMP-dependent Kinase enzyme assay. An in vitro enzyme assay that detects ADP turnover that is directly proportional to AMPK activity. This uses naive AMPK that is activated during the assay with MK-8722; assay type: functional; conditions: 30 µM
[5] = target: Sialic acid-binding Ig-like lectin 9 (Homo sapiens) (UniProt Q9Y336); test: Hs-Siglec9 ALPHAscreen SOP 20170721; conditions: 10 µM
Trypanosoma cruzi = test: Trypanosoma cruzi phosphomannomutase and mannose-1-phosphate guanylyltransferase assay; assay type: functional; conditions: 10 µM
[6] = target: T3, Arginase-2, mitochondrial (Homo sapiens) (UniProt P78540); test: in vitro enzyme assay to detect the production of urea directly proportional to the activity of Arginase II; assay type: functional; conditions: 33.3 µM; note: in the data most compounds retested in dose-response had high values
T3 sequence (whole entry): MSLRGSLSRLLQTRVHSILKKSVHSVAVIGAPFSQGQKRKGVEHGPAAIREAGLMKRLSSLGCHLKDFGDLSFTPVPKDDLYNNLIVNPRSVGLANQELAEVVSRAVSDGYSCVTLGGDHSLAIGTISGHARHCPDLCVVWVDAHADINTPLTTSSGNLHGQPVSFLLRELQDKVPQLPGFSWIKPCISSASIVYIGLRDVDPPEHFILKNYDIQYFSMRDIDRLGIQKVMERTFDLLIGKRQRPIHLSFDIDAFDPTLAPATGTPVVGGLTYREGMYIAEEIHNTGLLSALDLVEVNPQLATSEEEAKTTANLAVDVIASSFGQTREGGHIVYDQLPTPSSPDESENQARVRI

[7] = target: T4, Proteasome subunit beta (Trypanosoma cruzi) (UniProt O96673); test: Trypanosoma cruzi proteasome chymotrypsin-like activity (TcProtChymo) assay.; note: in the data most compounds retested in dose-response had high values; assay type: functional; conditions: 9.37 µM
T4 sequence (whole entry): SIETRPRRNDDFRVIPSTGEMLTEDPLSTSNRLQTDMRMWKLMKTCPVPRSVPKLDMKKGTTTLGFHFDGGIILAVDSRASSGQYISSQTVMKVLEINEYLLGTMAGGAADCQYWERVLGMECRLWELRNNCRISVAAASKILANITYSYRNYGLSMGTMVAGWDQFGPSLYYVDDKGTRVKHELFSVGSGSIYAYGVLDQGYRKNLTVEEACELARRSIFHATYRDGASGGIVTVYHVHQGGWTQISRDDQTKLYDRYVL

Homo sapiens = organism: Homo sapiens; test: To identify inhibition of the IFN signalling (Jak-Stat) pathway via expression of an eGFP reporter gene under the control of an IFN-stimulated response element (ISRE) containing MxA promoter.; assay type: functional; conditions: 30 µM
[8] = target: Shiga toxin 2 (Escherichia coli O157:H7) (UniProt P09385+P09386); test: E. coli 0.157:H7 Shiga Toxin SOP - stx2 screening assay; assay type: functional; conditions: 30 µM
[9] = target: T5, Tyrosyl-tRNA synthetase, putative (Trypanosoma cruzi (strain CL Brener)) (UniProt Q4DSP6); test: Trypanosoma cruzi tyrosyl tRNA synthetase (TcYRS) _High Tyrosine SOP; assay type: functional; conditions: 30 µM; note: in the data most compounds retested in dose-response had high values
T5 sequence (whole entry): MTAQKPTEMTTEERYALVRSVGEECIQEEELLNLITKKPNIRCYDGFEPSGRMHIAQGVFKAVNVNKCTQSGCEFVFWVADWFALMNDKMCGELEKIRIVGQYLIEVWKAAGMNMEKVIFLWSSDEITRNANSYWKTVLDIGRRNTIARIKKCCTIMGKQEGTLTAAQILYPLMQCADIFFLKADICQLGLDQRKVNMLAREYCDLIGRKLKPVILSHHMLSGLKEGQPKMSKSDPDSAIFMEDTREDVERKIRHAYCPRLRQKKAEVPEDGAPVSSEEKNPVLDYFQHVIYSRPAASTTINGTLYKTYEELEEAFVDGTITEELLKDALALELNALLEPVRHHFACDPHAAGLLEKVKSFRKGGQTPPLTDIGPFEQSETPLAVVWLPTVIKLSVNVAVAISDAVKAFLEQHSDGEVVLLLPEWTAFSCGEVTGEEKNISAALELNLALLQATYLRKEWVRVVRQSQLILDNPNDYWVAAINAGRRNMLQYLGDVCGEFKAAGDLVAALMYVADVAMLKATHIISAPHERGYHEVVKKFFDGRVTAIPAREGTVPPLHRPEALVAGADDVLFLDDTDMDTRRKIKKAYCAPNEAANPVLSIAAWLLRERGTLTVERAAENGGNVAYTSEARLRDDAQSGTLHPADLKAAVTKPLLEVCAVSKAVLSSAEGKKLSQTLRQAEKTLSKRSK

[10] = target: T5, Tyrosyl-tRNA synthetase, putative (Trypanosoma cruzi (strain CL Brener)); test: Trypanosoma cruzi tyrosyl tRNA synthetase (TcYRS) SOP; assay type: functional; conditions: 30 µM
[11] = target: Chromo domain-containing protein 1 (Saccharomyces cerevisiae (strain ATCC 204508 / S288c) (Baker's yeast)) (UniProt P32657); test: ScCHD-1 Enzyme Inhibition Assay; assay type: functional; conditions: 30 µM; note: in the data most compounds retested in dose-response had high values
Sequence of Chromo domain-containing protein 1 (Saccharomyces cerevisiae (strain ATCC 204508 / S288c) (Baker's yeast)) (P32657 whole entry, the tested form may be a part): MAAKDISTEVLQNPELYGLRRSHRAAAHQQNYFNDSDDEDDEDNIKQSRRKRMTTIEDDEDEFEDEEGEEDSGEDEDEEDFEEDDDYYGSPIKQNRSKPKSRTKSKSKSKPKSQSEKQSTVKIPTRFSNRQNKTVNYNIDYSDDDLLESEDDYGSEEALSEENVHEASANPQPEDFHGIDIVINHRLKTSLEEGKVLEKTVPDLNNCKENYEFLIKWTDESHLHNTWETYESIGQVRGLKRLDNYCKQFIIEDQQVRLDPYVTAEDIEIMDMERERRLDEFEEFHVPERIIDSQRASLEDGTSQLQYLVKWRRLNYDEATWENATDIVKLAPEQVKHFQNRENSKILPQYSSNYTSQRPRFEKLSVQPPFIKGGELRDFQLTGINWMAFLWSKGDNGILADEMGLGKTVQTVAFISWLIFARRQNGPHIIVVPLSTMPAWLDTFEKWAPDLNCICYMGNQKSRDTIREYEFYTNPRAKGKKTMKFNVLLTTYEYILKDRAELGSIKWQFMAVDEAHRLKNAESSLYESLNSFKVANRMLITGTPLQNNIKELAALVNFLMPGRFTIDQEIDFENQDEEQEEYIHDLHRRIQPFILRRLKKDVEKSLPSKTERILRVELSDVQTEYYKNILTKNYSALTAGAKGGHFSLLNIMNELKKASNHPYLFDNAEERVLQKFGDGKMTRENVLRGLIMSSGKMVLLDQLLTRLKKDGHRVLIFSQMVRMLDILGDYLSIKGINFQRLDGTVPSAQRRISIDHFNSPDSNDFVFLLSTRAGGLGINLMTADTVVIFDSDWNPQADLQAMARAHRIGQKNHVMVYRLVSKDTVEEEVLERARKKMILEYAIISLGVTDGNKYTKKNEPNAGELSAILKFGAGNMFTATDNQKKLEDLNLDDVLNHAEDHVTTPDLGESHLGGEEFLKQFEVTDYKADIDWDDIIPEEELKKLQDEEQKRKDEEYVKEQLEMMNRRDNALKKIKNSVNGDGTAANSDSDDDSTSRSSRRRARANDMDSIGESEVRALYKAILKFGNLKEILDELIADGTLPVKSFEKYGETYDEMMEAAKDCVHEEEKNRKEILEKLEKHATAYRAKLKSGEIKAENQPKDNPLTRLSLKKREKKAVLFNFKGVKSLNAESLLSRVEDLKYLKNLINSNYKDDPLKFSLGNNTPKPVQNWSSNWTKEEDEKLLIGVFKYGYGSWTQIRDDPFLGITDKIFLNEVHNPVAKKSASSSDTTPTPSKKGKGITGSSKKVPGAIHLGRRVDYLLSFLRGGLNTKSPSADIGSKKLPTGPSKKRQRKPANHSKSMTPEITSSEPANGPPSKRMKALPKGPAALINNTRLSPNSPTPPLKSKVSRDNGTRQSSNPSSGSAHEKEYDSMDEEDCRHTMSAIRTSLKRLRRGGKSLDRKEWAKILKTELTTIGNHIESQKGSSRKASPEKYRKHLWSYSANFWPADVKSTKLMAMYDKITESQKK

Sequence of Sialic acid-binding Ig-like lectin 9 (Homo sapiens) (Q9Y336 whole entry): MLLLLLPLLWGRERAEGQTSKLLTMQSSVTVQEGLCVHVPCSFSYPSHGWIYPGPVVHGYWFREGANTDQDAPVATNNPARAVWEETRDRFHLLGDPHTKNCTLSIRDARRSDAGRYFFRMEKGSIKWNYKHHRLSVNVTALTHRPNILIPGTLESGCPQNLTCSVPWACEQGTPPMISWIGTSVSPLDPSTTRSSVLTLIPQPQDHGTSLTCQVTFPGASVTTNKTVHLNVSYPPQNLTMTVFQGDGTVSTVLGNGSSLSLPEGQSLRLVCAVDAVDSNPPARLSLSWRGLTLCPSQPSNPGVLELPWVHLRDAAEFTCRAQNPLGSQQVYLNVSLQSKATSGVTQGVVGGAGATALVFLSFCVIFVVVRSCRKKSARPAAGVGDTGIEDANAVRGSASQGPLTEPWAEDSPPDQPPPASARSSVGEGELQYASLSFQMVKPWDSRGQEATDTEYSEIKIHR
Sequence of Protein translocase subunit SecA (Escherichia coli (strain K12)) (P10408 whole entry): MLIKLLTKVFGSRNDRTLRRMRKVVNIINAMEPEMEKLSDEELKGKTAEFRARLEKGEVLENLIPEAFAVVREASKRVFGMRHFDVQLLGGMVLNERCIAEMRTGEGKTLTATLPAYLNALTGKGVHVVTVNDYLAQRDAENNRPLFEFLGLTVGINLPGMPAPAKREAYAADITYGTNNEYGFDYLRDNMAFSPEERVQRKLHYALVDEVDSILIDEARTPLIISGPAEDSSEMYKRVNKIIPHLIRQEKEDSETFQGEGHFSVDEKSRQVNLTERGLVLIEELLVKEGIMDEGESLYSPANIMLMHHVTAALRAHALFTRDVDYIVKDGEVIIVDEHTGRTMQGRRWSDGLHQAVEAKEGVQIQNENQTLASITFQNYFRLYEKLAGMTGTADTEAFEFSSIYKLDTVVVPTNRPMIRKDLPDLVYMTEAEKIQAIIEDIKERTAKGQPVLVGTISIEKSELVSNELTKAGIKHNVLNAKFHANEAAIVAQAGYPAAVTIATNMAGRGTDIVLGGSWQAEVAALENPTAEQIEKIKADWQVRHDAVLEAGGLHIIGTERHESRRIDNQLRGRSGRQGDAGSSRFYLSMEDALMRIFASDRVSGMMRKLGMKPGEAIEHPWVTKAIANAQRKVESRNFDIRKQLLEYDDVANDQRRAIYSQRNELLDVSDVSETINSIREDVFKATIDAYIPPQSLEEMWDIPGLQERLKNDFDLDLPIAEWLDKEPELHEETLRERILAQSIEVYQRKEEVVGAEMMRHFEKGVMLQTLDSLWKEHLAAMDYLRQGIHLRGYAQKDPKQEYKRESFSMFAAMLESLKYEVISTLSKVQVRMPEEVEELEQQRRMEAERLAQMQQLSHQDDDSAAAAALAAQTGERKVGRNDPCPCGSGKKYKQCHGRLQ

| SMILES | Percent Effect [1] | Percent Effect [2] | Percent Effect [3] | Percent Effect [4] | Percent Effect [5] | Percent Effect (Trypanosoma cruzi) | Percent Effect [6] | Percent Effect [7] | Percent Effect (Homo sapiens) | Percent Effect [8] | Percent Effect [9] | Percent Effect [10] | Percent Effect [11] |
| --- | --- | --- | --- | --- | --- | --- | --- | --- | --- | --- | --- | --- | --- |
| CNC(=O)c1ccc2c(c1)C1(CCN(CC(C)C)CC1)C(=O)N2 | -7.23% | 5.41% | 3.94% | -0.561% | -0.632% | -4.2% | 0.248% | 3.52% | 3.77% | 7.05% | 4.3% | 11.1% | -2.94% |
| CCN1CCC(c2cncc(N(C)C)n2)CC1 | -1.04% | 13.3% | -2.49% | 1.31% | -3.05% | -2.76% | -3.96% | 13.5% | 6.71% | -7.25% | 3.19% | 11.5% | -4.48% |
| CC(Cn1cccn1)NCc1nc(-c2cccs2)no1 (stereo not given) | -4.32% | 5.26% | -3.4% | -6.35% | 2.35% | 3.08% | -2.88% | 5.67% | -9.95% | 4.43% | 4.43% | 16.1% | -2.61% |
| O=C1[C@H]2CN(Cc3ccoc3)C[C@H]2CN1Cc1ccncc1 | -3.37% | 7.79% | 3.69% | 2.81% | 28.9% | -4.23% | 4.14% | 7.32% | -1.81% | -39.9% | 3.23% | 8.64% | 10.5% |
| CCn1ccnc1CN1CCCN(C(=O)Cc2ccc(C)nc2)CC1 | -2.41% | 5.2% | 1.82% | 5.72% | 3.18% | 2.45% | 3.16% | 10.4% | -0.845% | 6.49% | -0.952% | 0% | -16.3% |
| O=C1CC[C@@H]2[C@@H](CCN2Cc2ccncc2)N1c1ccccc1 | -3.22% | -8% | 0.204% | -13.7% | 8.87% | -2.7% | 0.896% | 11.1% | -5.31% | -8.6% | 5.21% | 7.5% | -2.91% |
| CCN(CC)C(=O)c1ccc(NC(=O)CNc2ccc(Br)cc2F)cc1 | -3.06% | 10.5% | 0.958% | 1.85% | -6.58% | 1.85% | -17.8% | 12% | 2.22% | -41.8% | 5.32% | 20.8% | -13% |
| O=C([C@H]1C[C@H]2OCC[C@H]2N(Cc2ccncc2)C1)N1CCCCO1 | -5.42% | 18.7% | 0.349% | -3.96% | -0.793% | 5.6% | -46.4% | 15.9% | -2.86% | -11.8% | 8.33% | 25% | -6.46% |
| CCN(CC)C(=O)c1ccc(NC(=O)CNc2ccc(F)cc2Cl)cc1 | -1.29% | 10.5% | 5.36% | 5.61% | 3.25% | 2.04% | 0% | 16.6% | -29.3% | -38.1% | 9.57% | 15.6% | -3.17% |
| Cc1cccc(CN2C[C@H](NS(C)(=O)=O)[C@@H]3OCCC[C@@H]32)n1 | -0.629% | -5.33% | -2.65% | 9.72% | 5.95% | -4.83% | -50% | 0.513% | 3.24% | -15.5% | 1.04% | -5% | -2.83% |
